This is part of a sample that, as a whole, favours compounds with a hit. Of some 79,000 tested, about 15% had one in any assay. A number with no mark means an inactive call. Activity calls are given as the source filed them. Cut-off read from the data, not from the text of the source: active = growth inhibition above about 70%; inactive = the rest.

Experiment [1] is described as follows: NCI Yeast Anticancer Drug Screen. Data for the rad50 strain (AID 155).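 Note: 0% = growth of vehicle-only cultures of the same strain.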 Particulars: S. cerevisiae rad50 strain growth inhibition; at 50.0 µM; stronger effect = higher value. The essentials:
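Compounds were tested on a yeast strain with an engineered DNA damage repair alteration; the reported value is growth inhibition normalised to vehicle treatment.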

Experiment [2] is described as follows: NCI Yeast Anticancer Drug Screen. Data for the mec2-1 strain (AID 157). Particulars: S. cerevisiae mec2-1 strain, at 50.0 µM, stronger effect = higher value. The gist of the method: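 Compounds were applied to mec2-1 yeast cells. Their growth was then compared with that of vehicle-treated cultures to give growth inhibition.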
The nature of experiment [3]: NCI Yeast Anticancer Drug Screen. Data for the sgs1 mgt1 strain (AID 161).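 Note: 0% = growth of cultures given vehicle only.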 Particulars: S. cerevisiae sgs1 mgt1 strain, at 50.0 µM, stronger effect = higher value. The gist of the method: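 Growth of a repair-deficient yeast mutant was monitored after compound treatment and expressed as inhibition relative to vehicle-treated cultures.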
Experiment [4] is described as follows: NCI Yeast Anticancer Drug Screen. Data for the cln2 rad14 strain (AID 165).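 Note: 0% = growth equal to vehicle treated cultures.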 Particulars: S. cerevisiae cln2 rad14 strain, at 50.0 µM, stronger effect = higher value. The essentials:
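Strain: cln2 rad14 yeast, altered in cell cycle control and DNA damage repair. Read-out: growth inhibition vs vehicle.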

Experiment [5] can be described thus: NCI Yeast Anticancer Drug Screen. Data for the bub3 strain (AID 167). Particulars: S. cerevisiae bub3 mutant strain, at 50.0 µM, stronger effect = higher value. The gist of the method:
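Growth of a checkpoint-deficient yeast mutant is measured after compound exposure. Values represent inhibition relative to vehicle.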

Experiment [6] in a line: NCI Yeast Anticancer Drug Screen. Data for the mlh1 rad18 strain (AID 175). Particulars: S. cerevisiae mlh1 rad18 strain growth inhibition; at 50.0 µM; stronger effect = higher value. The essentials:
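A repair-deficient yeast strain is exposed to test compound, and growth is scored relative to vehicle-treated controls.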

Turning to `CCc1ccccc1NC(=O)C1=C(C)NC(C)=C(C(=O)Nc2ccccc2CC)C1c1cccc([N+](=O)[O-])c1`, the growth inhibition was -0.95% in experiment [1]; 52% in experiment [2]; 24.2% in experiment [3]; 17.9% in experiment [4]; 36.5% in experiment [5]; 20.5% in experiment [6].

`CC(C)(C)C(=O)CC(=O)C(C)(C)C.[Cu]`: the growth inhibition in experiment [1] was -10.2%; in experiment [2], -9.35%; in experiment [3] it was -4.2%; in experiment [4], -56.6%; in experiment [5], -26.4%; in experiment [6] it was 9.05%.

With `C=CCC12CC(O)C(O)CC1(OC)OC(c1cc(OC)c(OC)c(OC)c1)C2C` (stereo not drawn), the growth inhibition in experiment [1] was -1.1%; in experiment [2], -8.75%; in experiment [3], -8.1%; in experiment [4], -4.75%; in experiment [5] it was 4.35%; in experiment [6], 7.9%.

Regarding `Cc1c(Br)c(Br)nn1C(C)C(=O)N(C)C` (stereo not drawn), the growth inhibition in experiment [1] is 1.75%; in experiment [2] it was 1.6%; in experiment [3] it was -4.55%; in experiment [4] it was -40.8%; in experiment [5], -31.8%; in experiment [6] it was 4.45%.

On to `CC(C)(C)C(C(N)=O)C(C)(C)C`, for which the growth inhibition is 4.4% in experiment [1]; 2.6% in experiment [2]; -6.1% in experiment [3]; 14.4% in experiment [4]; 10.8% in experiment [5]; -19.6% in experiment [6].

Consider `COc1ccc(C=O)c(Br)c1O`, for which the growth inhibition in experiment [1] was -0.65%; in experiment [2], -6.85%; in experiment [3], -14.2%; in experiment [4] it was 22.4%; in experiment [5], -12.3%; in experiment [6], -16.9%.

As to `CCC1C(=O)OCc2c1cc1n(c2=O)CCC12OCCO2` (stereo not drawn), the growth inhibition in experiment [1] is 0.1%; in experiment [2] it was -15.1%; in experiment [3], -36.8%; in experiment [4], -17.6%; in experiment [5], -23.8%; in experiment [6] it was -15.6%.

With `CCNC(=O)NCC`, the growth inhibition in experiment [1] is -16.4%; in experiment [2], -19.4%; in experiment [3], -32.7%; in experiment [4] it was -29.2%; in experiment [5], -2%; in experiment [6], -3.4%.

As for `c1ccc2[nH]c3[nH]c4[nH]c5ccccc5[nH]c4[nH]c3[nH]c2c1`, the growth inhibition in experiment [1] was -29.2%; in experiment [2], -9.2%; in experiment [3] it was -20.6%; in experiment [4], -6.2%; in experiment [5] it was -8.5%; in experiment [6], -11.8%.

In the case of `O=C(O)/C=C/C(=O)Nc1cc2c(cc1Br)-c1ccccc1C2O` (stereo not drawn), the growth inhibition is -2.75% in experiment [1]; 12.5% in experiment [2]; 14.3% in experiment [3]; 14.1% in experiment [4]; 1.25% in experiment [5]; 34% in experiment [6].

`CCOC(=O)/C(Cc1cc(=O)n(C)c2ccccc12)=N\Nc1ccccc1`: the growth inhibition in experiment [1] was 2.85%; in experiment [2], -12.2%; in experiment [3] it was 2.6%; in experiment [4], -4.6%; in experiment [5], 10.6%; in experiment [6], -6.75%.

`COc1ccccc1N1C(Cl)C(=O)C1c1c[nH]c2ccccc12` (stereo not drawn): the growth inhibition in experiment [1] was 26.9%; in experiment [2] it was -40.3%; in experiment [3], -28.7%; in experiment [4] it was 4.4%; in experiment [5] it was -26.6%; in experiment [6], -34.9%.

Turning to `C(=Nc1cccc2ccccc12)Nc1cccc2ccccc12`, the growth inhibition is -10.9% in experiment [1]; -38.7% in experiment [2]; -5.8% in experiment [3]; -6.7% in experiment [4]; -48.8% in experiment [5]; 1.25% in experiment [6].

In the case of `Cc1ncc2c(n1)CCC1=C2OS(=O)(=O)CC1N(C)C` (stereo not drawn), the growth inhibition in experiment [1] is -24.1%; in experiment [2] it was -0.45%; in experiment [3], -3.3%; in experiment [4], 1.6%; in experiment [5], -10.1%; in experiment [6] it was -22.4%.

Turning to `COc1ccc(C2c3cc4c(cc3OC(C)(OC)C2C)OCO4)c(OC)c1` (stereo not drawn), the growth inhibition is 5.25% in experiment [1]; 26.2% in experiment [2]; 32.6% in experiment [3]; -47.2% in experiment [4]; -5.85% in experiment [5]; 21% in experiment [6].

As for `O=S(=O)(Cc1ccccc1)C(I)c1ccccc1` (stereo not drawn), the growth inhibition in experiment [1] is 82.2% (active); in experiment [2] it was 55.9%; in experiment [3] it was 65.5%; in experiment [4], 51%; in experiment [5], 60.7%; in experiment [6] it was 73% (active).

As for `Clc1ccc2c(c1)C(Nc1cc3c4ccccc4ccc3c3ccccc13)c1cc(Cl)cc(Cl)c1-2` (stereo not drawn), the growth inhibition in experiment [1] is 51.2%; in experiment [2], -1.25%; in experiment [3], 22.6%; in experiment [4], 21.1%; in experiment [5], 9.3%; in experiment [6] it was 12.2%.

On to `CN1CC2(C)OC3(CC2(C)N1C)N(C)N(C)CC3(C)O` (stereo not drawn), for which the growth inhibition in experiment [1] is -12.2%; in experiment [2] it was -1.9%; in experiment [3] it was -12.8%; in experiment [4], 40%; in experiment [5], 11.8%; in experiment [6], -8.95%.

`COc1ccc(-c2nnc(CCCCCCCCc3nnc(-c4ccc(OC)cc4)n3N)n2N)cc1`: the growth inhibition is -8.05% in experiment [1]; -23.9% in experiment [2]; -9.45% in experiment [3]; 0.8% in experiment [4]; -2.7% in experiment [5]; -1% in experiment [6].

As to `Cn1c(=O)n2n(c1=O)C1C=CC2C2C=C(c3ccccc3)C21` (stereo not drawn), the growth inhibition is -18.4% in experiment [1]; -1.35% in experiment [2]; -0.8% in experiment [3]; 1.75% in experiment [4]; 36.5% in experiment [5]; 0.3% in experiment [6].

With `CCOC(=O)COc1cc(C)c2ccc(=O)oc2c1`, the growth inhibition was 3.9% in experiment [1]; -1.35% in experiment [2]; 10.8% in experiment [3]; 8.45% in experiment [4]; 6.4% in experiment [5]; 29.1% in experiment [6].

On to `c1cc2c3c(c1)ccc1cccc(c13)CC2`, for which the growth inhibition in experiment [1] is 4.45%; in experiment [2], -34.1%; in experiment [3] it was 3.3%; in experiment [4], 1.5%; in experiment [5], -22.8%; in experiment [6] it was 13.9%.

With `COc1cccc(/C(CC(O)(C(F)(F)F)C(F)(F)F)=N\N(C)C)c1`, the growth inhibition is -30.6% in experiment [1]; -9.9% in experiment [2]; -8.7% in experiment [3]; -38.2% in experiment [4]; 1.5% in experiment [5]; -25.2% in experiment [6].

Turning to `CCCCOP(=O)(OCCCC)/C(C#N)=C/c1ccc(C)o1`, the growth inhibition is -21.2% in experiment [1]; -40.8% in experiment [2]; -4.85% in experiment [3]; -35.4% in experiment [4]; -4.7% in experiment [5]; 10.1% in experiment [6].

In the case of `CCC(C)N(C(=O)C(C)Br)C(C)CC` (stereo not drawn), the growth inhibition was 2.95% in experiment [1]; -9.4% in experiment [2]; -19.2% in experiment [3]; -39.2% in experiment [4]; -10% in experiment [5]; 5.9% in experiment [6].

`N#Cc1cc2c3ccccc3ncc2c2ccccc12`: the growth inhibition is 0.95% in experiment [1]; 16.4% in experiment [2]; -3% in experiment [3]; -1.1% in experiment [4]; -1.7% in experiment [5]; -6% in experiment [6].

For `O=CN/C=C/c1ccccc1O`, the growth inhibition is -5% in experiment [1]; 1.8% in experiment [2]; 4.1% in experiment [3]; 6.95% in experiment [4]; 12.1% in experiment [5]; -4.6% in experiment [6].

In the case of `COc1cc(/C=C/C(=O)OCCc2ccccc2)ccc1O`, the growth inhibition in experiment [1] is 74.8% (active); in experiment [2] it was 82% (active); in experiment [3], 90.2% (active); in experiment [4], 89% (active); in experiment [5] it was 90.1% (active); in experiment [6], 61%.

Take `O=C(CCCc1ccccn1)c1ccccc1`: the growth inhibition in experiment [1] was 1.8%; in experiment [2] it was 3.85%; in experiment [3], 2.5%; in experiment [4], 5.35%; in experiment [5], -31.6%; in experiment [6], -1.45%.

On to `CC(C)(C)OC(=O)NCCNC(=O)OCc1ccccc1`, for which the growth inhibition in experiment [1] was 4.25%; in experiment [2] it was -12.2%; in experiment [3], -16.7%; in experiment [4] it was 4.45%; in experiment [5], -3.5%; in experiment [6], -0.25%.

Regarding `COC(=O)CCN1CCN(CCO)CC1C` (stereo not drawn), the growth inhibition in experiment [1] is -36.9%; in experiment [2] it was -39.8%; in experiment [3] it was -26.6%; in experiment [4], -9.75%; in experiment [5], -2%; in experiment [6] it was -32.5%.

In the case of `CC(=O)CC(=O)OC(C)OC(=O)CC(C)=O`, the growth inhibition in experiment [1] was -2.1%; in experiment [2], -13.4%; in experiment [3], -11.4%; in experiment [4], -2.5%; in experiment [5], -0.7%; in experiment [6], 0.25%.

On to `O=C(CCBr)OCCOc1ccccc1`, for which the growth inhibition in experiment [1] was 1.55%; in experiment [2] it was -3.6%; in experiment [3], 4.2%; in experiment [4], -39.8%; in experiment [5], 4.95%; in experiment [6], 2.7%.

For the compound `Nc1ccc(C(=O)NN2C(=O)C(Cl)C2c2cccc(O)c2)cc1` (stereo not drawn), the growth inhibition in experiment [1] is -4.45%; in experiment [2], -41.7%; in experiment [3] it was -35.1%; in experiment [4], -14.2%; in experiment [5], 4.3%; in experiment [6], -6.55%.

As to `Cc1ccc(S(=O)(=O)Oc2cccc(Br)c2)cc1`, the growth inhibition in experiment [1] is 8.25%; in experiment [2], -1.25%; in experiment [3] it was 21.9%; in experiment [4] it was -17.4%; in experiment [5] it was -1.1%; in experiment [6] it was 7.55%.

Consider `CNc1ccccc1C(=O)N/N=C/c1cccc([N+](=O)[O-])c1`, for which the growth inhibition in experiment [1] is -0.9%; in experiment [2], 1.05%; in experiment [3], -39%; in experiment [4], -8.6%; in experiment [5], 32.5%; in experiment [6], -8.9%.

Turning to `COCCNc1ccc([N+](=O)[O-])cc1[N+](=O)[O-]`, the growth inhibition in experiment [1] is 1.85%; in experiment [2], -1.85%; in experiment [3], -3.75%; in experiment [4], -26.9%; in experiment [5] it was -8.65%; in experiment [6], 7.1%.

On to `CC1=CC(O/C=C2\C(=O)OC3C=CCC23)OC1=O` (stereo not drawn), for which the growth inhibition is -1.6% in experiment [1]; -32% in experiment [2]; 17.4% in experiment [3]; 4.05% in experiment [4]; -11.6% in experiment [5]; 0.55% in experiment [6].

The record behind these values is PubChem BioAssay (NCI).
